# In the supplement of paper PMC6555819:
# What was measured:
# Assay in all cases: PBM binding z-score (relative to random genomic background probes); higher = stronger binding; sequences stand for … in GC…GCGATTGACAGCGTAGAATGAAGG
# [1] = test system: FXR:RXRa (NR concentration 270 nM, RXRa partner concentration 90 nM)
# Procedure, shortened: (§1)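 Binding z-scores were set against random background probes. The data came from custom Agilent 4×180K protein-binding microarrays carrying double-stranded probes with 34-nt variable regions, incubated 1 h with ligand-free nuclear receptor dimers. Partner-specific antibodies detected binding, and scanned fluorescence was regression-normalized.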
# [2] = test system: LXRa:RXRa (NR concentration 270 nM, RXRa partner concentration 90 nM)
# Procedure, shortened: as §1
# [3] = test system: LXRa homodimer (NR concentration 270 nM)
# Procedure, shortened: as §1
# [4] = test system: LXRb:RXRa (NR concentration 270 nM, RXRa partner concentration 90 nM)
# Procedure, shortened: as §1
# [5] = test system: LXRb homodimer (NR concentration 270 nM)
# Procedure, shortened: as §1
# [6] = test system: PPARa:RXRa (NR concentration 270 nM, RXRa partner concentration 90 nM)
# Procedure, shortened: as §1
# [7] = test system: PPARg:RXRa (NR concentration 180 nM, RXRa partner concentration 90 nM)
# Procedure, shortened: as §1
# [8] = test system: PPARg:RXRa 270nM:90nM, anti-RXR (NR concentration 270 nM, RXRa partner concentration 90 nM)
# Procedure, shortened: as §1
# [9] = test system: PPARg:RXRa 30nM:10nM, anti-RXR (NR concentration 30 nM, RXRa partner concentration 10 nM)
# Procedure, shortened: as §1
# [10] = test system: PPARg:RXRa 90nM:30nM, anti-RXR (NR concentration 90 nM, RXRa partner concentration 30 nM)
# Procedure, shortened: as §1
# [11] = test system: PPARg:RXRa DBDmut IVT, anti-RXR (DBD mutation: RXRa K156A/R161A, NR concentration 270 nM, RXRa partner concentration 90 nM)
# Procedure, shortened: as §1
# [12] = test system: PPARg:RXRa IVT, anti-PPARg (NR concentration 270 nM, RXRa partner concentration 90 nM)
# Procedure, shortened: as §1
# [13] = test system: PPARg DBDmut:RXRa IVT, anti-PPARg (DBD mutation: PPARg1 K132A/R137A, NR concentration 270 nM, RXRa partner concentration 90 nM)
# Procedure, shortened: as §1
# [14] = test system: PPARg DBDmut IVT, anti-PPARg (DBD mutation: PPARg1 K132A/R137A, NR concentration 270 nM)
# Procedure, shortened: as §1
# [15] = test system: PPARg homodimer (NR concentration 180 nM)
# Procedure, shortened: as §1
# [16] = test system: PXR:RXRa (NR concentration 270 nM, RXRa partner concentration 90 nM)
# Procedure, shortened: as §1
# [17] = test system: PXR homodimer (NR concentration 270 nM)
# Procedure, shortened: as §1
# [18] = test system: RARa:RXR (NR concentration 270 nM, RXRa partner concentration 90 nM)
# Procedure, shortened: as §1
# [19] = test system: RARa homodimer (NR concentration 270 nM)
# Procedure, shortened: as §1
# [20] = test system: RARb:RXRa (NR concentration 270 nM, RXRa partner concentration 90 nM)
# Procedure, shortened: as §1
Sequence,PBM binding z-score [1],PBM binding z-score [2],PBM binding z-score [3],PBM binding z-score [4],PBM binding z-score [5],PBM binding z-score [6],PBM binding z-score [7],PBM binding z-score [8],PBM binding z-score [9],PBM binding z-score [10],PBM binding z-score [11],PBM binding z-score [12],PBM binding z-score [13],PBM binding z-score [14],PBM binding z-score [15],PBM binding z-score [16],PBM binding z-score [17],PBM binding z-score [18],PBM binding z-score [19],PBM binding z-score [20]
GCTGCTAGGTCAACGGATGGTCAGCTAAAGCTCG,3.29,2.35,-0.22,1.34,-0.253,3.2,2.58,2.83,0.601,2.06,4.91,3.99,0.0458,-0.872,1.84,1.21,-0.834,2.51,-0.435,4.19
CCGACTGGGGCATAAAGGTTACCATACCATCCGG,0.385,0.747,-0.0869,0.923,-0.959,2.47,3.04,3.77,2.08,3.81,1.89,3.25,-0.548,-1.23,1.42,1.3,-0.303,1.83,0.301,1.89
CCGACTGGGGCATAAGTTTACCATAAGCCAGCCC,-0.352,-0.207,-0.448,-0.337,-0.91,0.222,1.66,2.44,0.241,1.74,3.09,2.55,-0.897,-1.31,0.107,-0.336,-0.547,-0.262,-0.566,0.68
CCTACTGGGCCATTCAGGGGTCATTGATCATATG,3.39,3.59,3.43,4.16,-0.118,4.49,2.95,3.73,1.27,2.64,3.55,4.44,-0.679,-0.364,2.13,5.18,1.05,5.59,0.603,3.03
GCTAGTTGGACAGTAAAAGGTCACACACCGGTCG,2.82,4.25,4.25,4.22,0.188,4.4,2.61,3.78,1.89,3.36,0.431,2.16,-0.417,-0.407,3.24,4.68,1.09,5.53,1.25,3.95
GCTCGTTGGTCAGTAAAAGGTCACACACCGGTCG,3.94,4.86,5.11,4.22,1.19,4.89,3.34,4.93,2.81,4.52,0.994,2.63,0.257,0.405,4.91,5.35,1.21,6.7,2.93,4.48
ATATGTAGGTTGGCTGGGGTCATTCAGACTAGGC,4.06,3.56,2.01,4.28,2.04,4.46,2.66,3.18,0.972,1.89,2.56,2.75,1.35,1.7,2.57,5.98,4.44,5.69,0.758,2.62
ATATCAAGGTGATCGTGAGGTCGTTGATACTAAC,1.97,1.33,0.367,1.31,0.595,1.82,0.923,0.763,0.0904,0.846,1.67,2.27,1.01,1.33,0.347,3.24,1.18,2.03,0.406,1.69
TCATATAGGTAAAGGTGAAACTCGAACGATATGA,0.837,1.52,-0.0632,1.7,-0.204,3.58,4.46,4.88,4.59,5.12,4.08,4.59,1.59,2.12,1.36,1.13,-0.357,1.76,0.238,2.05
CAAACTAGCTCACGAAAGGTCAAAGTCGAATGAC,4.81,5.42,5.5,5.58,2.21,5.38,2.42,4.26,1.46,3.03,0.734,2.28,0.536,0.187,3.91,5.52,1.75,6.04,2.13,4.4
GCTATTAGTTGGAAGGGCAACCGAATGATTCTCG,-0.211,-0.165,0.178,-0.0403,-0.253,0.0818,0.375,0.723,-0.127,0.108,-0.166,-0.0839,-0.592,-0.456,0.324,-0.247,-0.0418,-0.059,0.846,1.06
ATCTCTAGGCAAAGTTCAGTGAAAGATCGATAGA,0.723,1.38,0.839,0.819,0.16,1.95,2.49,3.78,1.93,3.67,0.488,0.697,0.713,0.549,0.889,1.8,1.43,1.02,0.783,2.54
TCTTGTAGATCAACTGGAGGTTAAGAAAGATCGA,0.425,1.71,1.03,1.22,-0.276,1.53,-0.287,1.31,2.76,1.89,1.68,0.919,0.402,0.432,-0.255,0.704,-0.291,1.13,-0.0829,0.631
